For 51 compounds, INHIBITION results are on record in ChEMBL document CHEMBL4513216, “Probing the Open Global Health Chemical Diversity Library for Multistage-Active Starting Points for Next-Generation Antimalarials” (ACS Infect Dis, 2020).

Structures are written as SMILES. The whole screen tested about 68,000 compounds, of which about 2,700 (4%) showed an effect of 50% or more. Only a selection was taken, and strong results are over-represented in it overall.

This test has as its system Plasmodium berghei. As to the kind of experiment: Screen against P. berghei liver stage (PbLuc), transformed with Luciferase, at 2uM. The format is functional, HepG2. As to conditions: tested at 2 uM.
As to `CCc1cc(CNC(=O)N2Cc3ccccc3N(C)CC2C)[nH]n1` (stereo unspecified), the INHIBITION is given as -19.7%. The same measure for `CN(CCOCC1CC1)C(=O)Nc1ccc(C#N)c(Cl)c1`: -47.52%; for `CCc1nnc2n1CCN(Cc1csc(NC(C)=O)n1)C2`: -5.09%. As for `COc1ccc(Cl)cc1NC(=O)CCNc1ccc(C#N)cn1`, the INHIBITION is 9.27%.

`COc1ccc(-c2nnc(SC(C)C(=O)NC(C)(C)C)[nH]2)c(OC)c1` (stereo unspecified): the INHIBITION was -42.16%. Take `O=C(NCCn1cccc1)C1CCN(C2CCCCC2)CC1`: the INHIBITION was 10.72%. In the case of `COCCN(CCOC)c1ncccc1Cl`, the INHIBITION is listed as 67.7%.

Turning to `CC1(C)CC(N(Cc2ccccc2)Cc2cccnc2)CC(C)(C)N1`, the INHIBITION is recorded as 26.52%. Under `Cn1cc(CN2CCCC(c3nc(O)cc(-c4cccs4)n3)C2)cn1` (stereo unspecified) stands 32.24%; under `CCOc1cccc(NS(=O)(=O)c2cc(C)c(C(=O)O)s2)c1`, 40.85%. On to `COC(=O)c1ccc2ccn(CC3CCCO3)c(=O)c2c1` (stereo unspecified), for which the INHIBITION was found to be 52.21%. For `Cc1nc(CO[C@@H]2CN(Cc3ccc(F)cc3)[C@@H]3COC[C@@H]32)cs1`, the INHIBITION was -17.76%. The same measure for `CCn1nc(C)c(C(C)NC(=O)c2cccc(NCC(=O)O)c2)c1C` (stereo unspecified): -6.64%. Under `COc1ccc(CNC(=O)c2ccc(Br)cn2)cc1` stands 21.97%; under `CC(C)(C)NC(=O)NC(=O)CN1C=Nc2ccccc2S1(=O)=O`, 13.24%; under `Cc1nn2cc(CCNC(=O)c3cc(C(C)C)nn3C)nc2s1`, -8.8%. On to `COc1cc(N2CCC3(CCN(Cc4nccs4)CC3)C2)ncn1`, for which the INHIBITION was found to be 7.71%. Under `O=C1CCCN1Cc1nnc2n1CCN(Cc1ccccn1)CC2` stands 51.26%; under `CCc1noc(CN2CCC(C(=O)Nc3cnn(CC)c3)CC2)n1`, 49.9%; under `CCn1c(C2CCN(C(=O)c3cc(Cl)no3)CC2)nn(C)c1=O`, 13.76%. As to `O=C(c1cccnc1)N1CCOC(c2ccc(-c3cncnc3)cn2)C1` (stereo unspecified), the INHIBITION amounted to -6.04%. `CCN(C)C[C@@H]1CN(S(=O)(=O)c2ccc(OC)cc2)C[C@@H]1CO`: the INHIBITION was found to be 76.82%. The same measure for `NCc1cccc(-c2cccnc2C(=O)NCCN2CCCC2)c1`: 1.07%; for `CSCCCN1C(=O)CC[C@H]2CN(Cc3ncc[nH]3)CC[C@H]21`: 27.5%.

Regarding `CCn1cc(NC(=O)C2CCN(Cc3noc(C(C)C)n3)CC2)cn1`, the INHIBITION is -8.7%. Under `CCCN1CCC(CC(=O)N2CCC(C(O)c3nccn3C)CC2)CC1` (stereo unspecified) stands 51.19%. As to `CCC(Nc1cccc(OC)c1)C(=O)NCc1ccc2c(c1)OCO2` (stereo unspecified), the INHIBITION is 11.6%. The same measure for `c1cncc(CNc2ccccc2-c2nn[nH]n2)c1`: 27%; for `CCC(=O)N1C[C@@H]2CCN(c3cnccn3)C[C@@H]2C1`: 40.28%; for `Cc1nn(C)c(Cl)c1CNCc1ccc(OCC(N)=O)cc1`: -5.1%. The same measure for `CC(NC(=O)N1CCN(c2ccccc2)CC1)c1nncn1C` (stereo unspecified): 50.72%; for `COCCN1C[C@H]2CCN(C(C)=O)CC[C@H]2S1(=O)=O`: 43.05%; for `COc1cccn(CC(=O)N(C)CCSC)c1=O`: 21.97%.

`COC(=O)c1c(C(F)(F)F)cnc(OC)c1Cl`: the INHIBITION came out at 53.54%. Under `Cc1ccsc1-c1nccn1CCN(C)S(C)(=O)=O` stands 4.48%; under `COC(=O)CC(c1cccnc1)c1oc(C)cc(=O)c1O` (stereo unspecified), 24.02%; under `CCOCCN1CCCC1CS(N)(=O)=O` (stereo unspecified), -7.76%. The same measure for `O=C([C@@H]1CCO[C@@H]2CCN(CC3CCOCC3)C[C@H]21)N1CCCO1`: -3.19%; for `Cc1noc(C)c1S(=O)(=O)N1CCC(Oc2cccnn2)CC1`: -12.23%; for `CCc1nccc(CN2CCC(CNC(=O)c3occc3C)C2)n1` (stereo unspecified): -4.04%. Under `Cc1cc(C(=O)N2CCN(c3ccncc3Cl)CC2)n(C)n1` stands 64.35%.

As for `O=C(c1ccc(Br)o1)N1CCN(Cc2ccc(F)cc2)CC1`, the INHIBITION is given as 10.22%.

For the compound `CC(C)(C)C(O)CCNC(=O)c1ccc(F)cc1Cl` (stereo unspecified), the INHIBITION is listed as -9.71%. For `CCN1CCC2(CC1)CC(NCc1cccs1)c1ccccc1O2` (stereo unspecified), the INHIBITION is recorded as -5.2%. Under `CN(C)C(=O)Cc1ccc(-c2cccc3c2CCNC3)cc1` stands 2.11%; under `Cc1cccc(C(=O)NCCCN2CCc3ccccc3C2)c1C`, 28.88%; under `CCN(CC)C1CCN(C(=O)NCc2nncn2CC)CC1`, 55.52%.

Turning to `O=C(Nc1cnn(CCN2CCOCC2)c1)c1ccccc1O`, the INHIBITION is recorded as -12.48%. Under `Cc1ccc(C(=O)N2CCC3(CCCCC3)C2)c(=O)[nH]1` stands -8.54%; under `COc1cc(CN2CCCC2)ccc1Oc1ncccc1C(F)(F)F`, 43.1%; under `Cc1ccc(-c2nc(CN3CCc4nn(C)c(=O)cc4C3)co2)cc1`, 62.46%.
